Source: PubChem BioAssay (The Scripps Research Institute Molecular Screening Center)
GPR151 ag = activates the human receptor GPR151; PathHunter beta-arrestin GPR151 cells, luminescence; activation, % at 11.2 µM; actives 1% (n = 650,000); in the data active means activation above about 4.9%
MITF primary = inhibitors of human MITF. AlphaScreen MITF homodimerization, bead proximity signal. inhibition, % at 2.6 µM. actives 0.91% (n = 650,000). AID 1259374. O75030; in the data active means inhibition above about 50%
FBW7 activator = activators of human E3 ligase FBW7 | AlphaScreen FBW7–phospho-cyclin E peptide binding, activator screen | normalized activity (activation), % at 26.1 µM | actives 0.13% (n = 650,000) | AID 1259310; in the data active means normalized activity above about 1.9%;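 further: purified mutant Fbw7 with reduced substrate affinity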
TEAD-YAP inh = TEAD-YAP interaction inhibition. HEK-TIYL cells, TEAD-Gal4/YAP UAS-luciferase luminescence. actives 1.4% (n = 640,000). AID 1259422. inhibition, % at 9.12 µM; in the data active means inhibition above about 32%
GPR151 confirm = confirmation of human GPR151 activators; shares compounds with GPR151 ag; GPR151 PathHunter beta-arrestin cells, luminescence, 90 min; % of EA-reagent control over plate median; activation, % at 11.2 µM; 6,700 tested, under 10 active; AID 1508609;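 active means mean percent activation across replicates above the confirmation screen cutoff of 4.91%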
GPR119 ag = GPR119 activation, counter-screen for GPR151 activators | shares compounds with GPR151 ag | GPR119 PathHunter beta-arrestin cells, luminescence, 90 min; 0 = compound-well median, 100 = enzyme-acceptor control | activation, % at 11.2 µM | actives 0.3% (n = 6,700);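 active means mean percent activation in the counterscreen above 29.09%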;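 further: counterscreen on off-target GPR119 to flag nonselective hits from the GPR151 activator screen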
A number is an active result; – = inactive; · = no result given; ! = not confirmed by another sample. Only some compounds are listed: those with a hit (about 3.5% of all), similar ones and a draw of the others.

SMILES	GPR151 ag	MITF primary	FBW7 activator	TEAD-YAP inh	GPR151 confirm	GPR119 ag
CCN(CC)c1ccc(NC(=O)c2ccc(F)c([N+](=O)[O-])c2)c(C)c1	–	–	–	–	·	·
Cc1c(N2C(=O)c3ccc(Br)cc3C2=O)c(=O)n(-c2ccccc2)n1C	5.2	–	–	–	–	–
CC(C)OC(=O)c1ccc(SCC2CCCO2)c([N+](=O)[O-])c1 (stereo not drawn)	9.0	–	–	–	–	–
CC(=O)c1ccc2c(c1)[C@@H]1C=CC[C@@H]1[C@H](c1ccncc1)N2	–	–	–	–	·	·
Cc1cc(C)c(S(=O)(=O)NCCc2ccc(S(N)(=O)=O)cc2)c(C)c1	7.1	–	–	–	–	–
COc1cccc(N2CCN(C(=O)c3cnn4c3NC(c3ccc(OC)c(OC)c3)CC4C(F)(F)F)CC2)c1 (stereo not drawn)	–	–	–	–	·	·
CCCNC(=O)CN1CCC(c2nc3ccccc3[nH]2)CC1	–	–	–	–	·	·
Cc1cccc(/C(N)=N/OC(=O)COc2ccc(Cl)cc2C)c1	–	–	–	–	·	·
Cc1ccc(-c2nc3cc(NC(=O)c4cc(Br)ccc4Cl)ccc3o2)cc1Br	6.1	–	–	–	–	–
COc1ccc(/C=C/C(=O)N2c3ccc(OC)cc3C(C)=CC2(C)C)cc1	–	–	–	–	·	·
O=C(c1ccco1)N1CCc2ccc(NC(=O)C3(c4ccccc4)CCOCC3)cc21	8.4	–	–	–	–	–
COc1cc(Br)cc(/C=N\NC(=O)c2ccc(Br)cc2)c1O	–	–	–	–	·	·
O=C(CSc1nnc(CNC(=O)c2ccccc2)o1)NCc1ccco1	7.8	–	–	–	–	–
COc1ccc2c(c1)CC(C(=O)Nc1ccc(-c3cn[nH]c3)cc1OC[C@@H]1CCCN1Cc1ccccc1)CO2 (stereo partly drawn)	–	–	–	–	·	·
CCc1ccc(-n2c(C)nc3cc(C(=O)NCCc4ccc(OC)c(OC)c4)ccc32)cc1	5.1	–	–	–	–	–
CCN(CC)S(=O)(=O)c1ccc2oc(C(=O)N3CCC(C)CC3)c(C)c2c1	–	–	–	–	·	·
COc1ccccc1N1CCN(C2CCCN(C(=O)C3CCCCC3)C2)CC1 (stereo not drawn)	–	–	–	–	·	·
CCOC(=O)N1CCC(n2c(SCC(=O)N(C)Cc3ccccc3)nc3ccccc3c2=O)CC1	–	–	–	–	·	·
O=C(CN(Cc1ccc(F)cc1)S(=O)(=O)c1ccccc1)Nc1cccc([N+](=O)[O-])c1	5.1	–	–	–	–	–
COCCn1c(=S)[nH]c2cc(C(=O)NCc3ccc(F)cc3)ccc2c1=O	–	–	–	–	·	·
CCc1ccccc1-n1c(C)c(C)n2c3c(=O)n(CC)c(=O)n(C)c3nc12	5.1	–	–	–	–	–
Cc1ccsc1/C=C1\SC(=N)N(c2ccc(F)cc2)C1=O	23	–	–	–	–	–
CC(C)c1ccc(N(CC(=O)NCCSc2ccccc2)S(C)(=O)=O)cc1	20.6	–	–	–	–	–
COc1ccc(/C=C/C(=O)Nc2cc([N+](=O)[O-])ccc2OC)cc1Br	5.4	–	–	–	–	–
Cc1cc(/C=C(\C#N)C(=O)OCC(=O)NCc2ccc3c(c2)OCO3)c(C)n1CC(C)C	–	–	–	–	·	·
SMILES	GPR151 ag	MITF primary	FBW7 activator	TEAD-YAP inh	GPR151 confirm	GPR119 ag
Cn1c2c(c(=O)n(C)c1=O)C(c1cccc(I)c1)C1C(=O)c3ccccc3C1=N2 (stereo not drawn)	–	–	–	–	·	·
NC(=O)NC1NC(=O)NC1=O (stereo not drawn)	5.7!	–	–	–	–	–
CSc1ccc(/C=N/NC(=O)COc2ccccc2C)cc1	–	–	–	–	·	·
C#CCCCO/N=C1\C[C@@H](O)[C@@H](O)[C@@H]2[C@@H]3C(=O)N([C@@H](C)c4ccccc4)C(=O)[C@@H]3CC[C@H]12	9.5	–	–	·	–	–
Nc1nnc(SCC(=O)c2cc3ccccc3o2)s1	–	–	–	–	·	·
O=C(Cn1[nH]c(=O)c2ccccc2c1=O)Nc1cccnc1	18.6	–	–	–	–	–
O=C(CCl)Nc1ccc(S(=O)(=O)Nc2nccs2)cc1	–	–	–	–	·	·
Cc1ccc(S(=O)(=O)N2CCN(c3nc(NC4CCCC4)c4ccccc4n3)CC2)cc1	–	–	–	–	·	·
O=[N+]([O-])c1ccccc1/C=C/CN1CCN(CCOCCO)CC1	5.4	–	–	–	–	–
CC(C)(C)NC(=O)COc1ccccc1[N+](=O)[O-]	–	–	–	–	·	·
O=C1c2cc3ccccc3cc2C(=O)N1Cc1ccco1	5.8	–	–	–	–	–
CCSc1ccccc1C(=O)Nc1ccncc1	5.0	–	–	–	–	–
Fc1ccc(CNCCc2nc3ccccc3[nH]2)cc1	–	–	–	–	·	·
CC1(C(=O)O)C2C=CC3(CN(c4ccccc4)C(=O)C31)O2 (stereo not drawn)	8.1	–	–	–	–	–
Cn1c(=O)c2c(SCC(=O)O)nc(-c3ccccc3Cl)nc2n(C)c1=O	4.9	–	–	–	–	–
CN1CCCN(Cc2ccc(C(F)(F)F)cc2)CC1	–	–	–	–	·	·
CCN(CC)C(=O)C1CCCN(c2cc(C(=O)NCCN(C(C)C)C(C)C)ccn2)C1 (stereo not drawn)	6.2	–	–	–	–	–
O=C(CSc1n[nH]c(=O)n1C1CC1)NCc1ccc2c(c1)OCO2	6.3	–	–	–	–	–
Cc1ccc(N2C(=N)S/C(=C/c3sccc3C)C2=O)cc1C	–	–	–	–	·	·
O=C(NCCCN1CCOCC1)c1cc(S(=O)(=O)N2CCOCC2)ccc1Sc1ccc(Br)cc1	5.6	–	–	–	–	–
COc1ccc(CNS(=O)(=O)c2ccc3[nH]c(=O)oc3c2)c(OC)c1	–	–	–	–	·	·
CCOC(=O)Cn1c(C(=O)OCC)cc2oc(C)cc21	–	–	–	–	·	·
